Among the data in the supplement of paper PMC6555819 are PBM binding z-score values, retold here.

The first assay concerns PPARg:RXRa 90nM:30nM, anti-RXR (NR concentration 90 nM, RXRa partner concentration 30 nM). Briefly: PBM binding z-score (relative to random genomic background probes); higher = stronger binding; sequences stand for … in GC…GCGATTGACAGCGTAGAATGAAGG
In short, it runs like this:
(§1)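 For binding z-scores, the reference was random background probes on custom Agilent 4×180K protein-binding microarrays. These arrays were incubated 1 h with ligand-free nuclear receptor dimers in PBS pH 7.4, 2% milk, 0.02% Triton X-100, 1 mM DTT, 0.2 mg/mL BSA and 0.4 mg/ml salmon testes DNA. Fluorescence was scanned after antibody detection of each partner (one per run) and regression-normalized.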
The sequence CTACCAAGGTGGACAAGGTCGTTGATTACTATTC registered a PBM binding z-score of -0.0308.
Still for that read-out and setting: to AGAGTGAGGTTAAGATCAGGGAAACAGAATACAT belongs 1.36.
Still for that read-out and setting: under CCAGACAGGTGAAAGGGAACTCAGTCTGGTACGC stands 2.69; under CGAACTAGGTCATGGACAGTGAATCTCCGCACGC, 6.02; under CGACCTAGGTCATCCAGGACAGTGAATACATTGA, 2.59.
Sequence TAGCCTAGGTCATGCGGGCCACTATAGTGTCGGC returned a PBM binding z-score of 1.5.
ACTAGCAGGCCCAGTTTGGGTCACTCAAACAAAG registered a PBM binding z-score of -0.144.
As for TAGCCTAGGTCATTCAGGTGCCAGTATAGAAAGC, the PBM binding z-score was 1.54.
The same measure, in the same setting: to ATCCCTAGGTAAAGATAGTTCAGTGAATGCAAAT belongs -0.302; to CAAACTAGGGCACCGGAAGGTCAAAGTCCGCATG, 5.06.
CCCCGGAGGACAACAGGAGGTCAGAGCTGCCAGA registered a PBM binding z-score of -0.262.
Regarding CAAACTAGGTCAAGAGGGCAAAGTCCGCTTCCCG, the PBM binding z-score is 7.15.
The same measure, in the same setting: to ATCCAAAGGTCGACGAGGTGAGTATACACCGTTT belongs 3.03; to TATACAGGGTCAAACGCCAGAGTACGAATGTCGA, 5.94.
For ACTAGCAGGCCAAGTCTGGGTCACTCAAACAAAG, the PBM binding z-score was 0.56.
The sequence GCAGACAGGTGAAACGCAGGTGACTCAGGGTGGC gave a PBM binding z-score of -0.0702.
The sequence ATCTGTAGGTAACCAAGTTCAGTGAATGCCGAAC displayed a PBM binding z-score of 0.358.
The sequence CTTACTGGGCCATTCAGAGGTCATTGATCATATG returned a PBM binding z-score of 3.71.
On the same count and under the same terms, under ATACCAAGGTGATCGTGAGGTCGTTCATACTAAC stands -0.0407; under TAGCCTAGGTCATTCAGTGGCCAGTATAGAAAGC, 1.51.
Same read-out and setting: to AGTCAAAGTTCCCTAGGTAACGTAAGATTCAGCT belongs -0.0115; to TCTTGTAGATCAAGCAGGTGAAGAAAGCCTGAGT, 2.07; to CCTAGTTGGTCAAAGTCACACACGCTATAGGTAC, 1.46.
The sequence CCTAGTTGGTCGAGGTCACACACGCTATAGGTAC yielded a PBM binding z-score of 2.21.
As for GATACAGGGTCAAGGCCAGAGTTCGCGTATTGAT, the PBM binding z-score turned out to be 4.93.
The sequence CCAACTAGGTCAAGGACAGTGAATCTCCGCACGC displayed a PBM binding z-score of 4.79.
Consider TCTTGTAGATCAGCATGTTAAGAAAGCTGGCCAA, for which the PBM binding z-score was 2.19.
The same measure, in the same setting: under ACTTACGGGTCAACGAGGTTATAGCGCGCGTATA stands 4.49.
Still for that read-out and setting: under CGTCCAAGGTCAAAGATCAGTGAAGAGATGACGG stands 5.64; under CCTTACGGGTCGAGGTTATAGCACGGGTGGTACG, 0.242.
For GCTGACAGGTGAAACGCAGGTAACTCAGGGTGGC, the PBM binding z-score was -0.533.
As for CCTACTGGTCCACGAAAGGTCATTGATTCAGTGA, the PBM binding z-score stood at 2.22.
On to CCAACTGGGGCAAGGTTACCATAACGCACAGCCA, for which the PBM binding z-score stood at 4.22.
On the same count and under the same terms, under GCTGCTAGGTCAGGTTGGTCACCTAACGGGTACG stands 0.22; under CCGACTGGGGCAAAGGGTACCATACTCAGTACGA, 8.88.
On the same count and under the same terms, to ATCTCTAGGTAAGACTAAGTTCAGTGAAGAACGC belongs 1.75; to TCTATTAGTTTATTAGGGCAACCGAAACAGCGGA, 3.33; to CCTTACGGGCCACTCCAGGTTATAGCATCGGAGT, -0.41.
TCTTGTAGATCAAGCACGTTAAGAAAGCCTGAGT gave a PBM binding z-score of 1.97.

The subject of the next assay is PPARg:RXRa DBDmut IVT, anti-RXR (DBD mutation: RXRa K156A/R161A, NR concentration 270 nM, RXRa partner concentration 90 nM). The description is as above. An outline of the steps: as §1
For the sequence CTACCAAGGTGGACAAGGTCGTTGATTACTATTC, the PBM binding z-score came to 0.0779.
Still for that read-out and setting: under AGAGTGAGGTTAAGATCAGGGAAACAGAATACAT stands 0.514; under CCAGACAGGTGAAAGGGAACTCAGTCTGGTACGC, 1.08; under CGAACTAGGTCATGGACAGTGAATCTCCGCACGC, 8.13.
In the case of CGACCTAGGTCATCCAGGACAGTGAATACATTGA, the PBM binding z-score amounted to 3.28.
Same read-out and setting: under TAGCCTAGGTCATGCGGGCCACTATAGTGTCGGC stands 1.87; under ACTAGCAGGCCCAGTTTGGGTCACTCAAACAAAG, -0.917.
Sequence TAGCCTAGGTCATTCAGGTGCCAGTATAGAAAGC gave a PBM binding z-score of 1.57.
With ATCCCTAGGTAAAGATAGTTCAGTGAATGCAAAT, the PBM binding z-score was -0.0456.
The same measure, in the same setting: under CAAACTAGGGCACCGGAAGGTCAAAGTCCGCATG stands 7.77; under CCCCGGAGGACAACAGGAGGTCAGAGCTGCCAGA, -0.654.
Consider CAAACTAGGTCAAGAGGGCAAAGTCCGCTTCCCG, for which the PBM binding z-score is 8.35.
ATCCAAAGGTCGACGAGGTGAGTATACACCGTTT: the PBM binding z-score was found to be 0.48.
Same read-out and setting: to TATACAGGGTCAAACGCCAGAGTACGAATGTCGA belongs 2.52.
ACTAGCAGGCCAAGTCTGGGTCACTCAAACAAAG yielded a PBM binding z-score of 2.25.
Still for that read-out and setting: to GCAGACAGGTGAAACGCAGGTGACTCAGGGTGGC belongs 0.661; to ATCTGTAGGTAACCAAGTTCAGTGAATGCCGAAC, 2.89.
Same read-out and setting: to CTTACTGGGCCATTCAGAGGTCATTGATCATATG belongs 6.81; to ATACCAAGGTGATCGTGAGGTCGTTCATACTAAC, 0.587; to TAGCCTAGGTCATTCAGTGGCCAGTATAGAAAGC, 1.37.
Sequence AGTCAAAGTTCCCTAGGTAACGTAAGATTCAGCT registered a PBM binding z-score of -0.23.
Same read-out and setting: under TCTTGTAGATCAAGCAGGTGAAGAAAGCCTGAGT stands 1.7; under CCTAGTTGGTCAAAGTCACACACGCTATAGGTAC, 1.7.
On to CCTAGTTGGTCGAGGTCACACACGCTATAGGTAC, for which the PBM binding z-score worked out at 1.44.
Consider GATACAGGGTCAAGGCCAGAGTTCGCGTATTGAT, for which the PBM binding z-score was 2.6.
CCAACTAGGTCAAGGACAGTGAATCTCCGCACGC returned a PBM binding z-score of 7.53.
The same measure, in the same setting: to TCTTGTAGATCAGCATGTTAAGAAAGCTGGCCAA belongs 1.61.
Still for that read-out and setting: to ACTTACGGGTCAACGAGGTTATAGCGCGCGTATA belongs 3.58.
Same read-out and setting: under CGTCCAAGGTCAAAGATCAGTGAAGAGATGACGG stands 3.3; under CCTTACGGGTCGAGGTTATAGCACGGGTGGTACG, -0.517.
On to GCTGACAGGTGAAACGCAGGTAACTCAGGGTGGC, for which the PBM binding z-score stood at 1.22.
Still for that read-out and setting: to CCTACTGGTCCACGAAAGGTCATTGATTCAGTGA belongs 0.842; to CCAACTGGGGCAAGGTTACCATAACGCACAGCCA, 5.12; to GCTGCTAGGTCAGGTTGGTCACCTAACGGGTACG, 2.48.
The same measure, in the same setting: under CCGACTGGGGCAAAGGGTACCATACTCAGTACGA stands 3.56; under ATCTCTAGGTAAGACTAAGTTCAGTGAAGAACGC, 1.81; under TCTATTAGTTTATTAGGGCAACCGAAACAGCGGA, 4.65.
On the same count and under the same terms, to CCTTACGGGCCACTCCAGGTTATAGCATCGGAGT belongs 0.503; to TCTTGTAGATCAAGCACGTTAAGAAAGCCTGAGT, 1.73.
